Tests used:
Assay in all cases: DAPPL (digital affinity profiling via proximity ligation, sequencing); 10 mM Tris-HCl pH 7.5, 50 mM NaCl, 1 mM DTT, 4% glycerol, room temperature, 30 min; GST-TFs on glutathione beads, 16-mer random dsDNA library, 0.1% formaldehyde crosslink after washing; high values mean tight binding
Settings in all cases: protein: recombinant; tags: N-terminal GST; dsDNA, one strand shown
SPIC = target: T1, SPIC (Homo sapiens, UniProt Q8N5J4 1-248)
T1 sequence: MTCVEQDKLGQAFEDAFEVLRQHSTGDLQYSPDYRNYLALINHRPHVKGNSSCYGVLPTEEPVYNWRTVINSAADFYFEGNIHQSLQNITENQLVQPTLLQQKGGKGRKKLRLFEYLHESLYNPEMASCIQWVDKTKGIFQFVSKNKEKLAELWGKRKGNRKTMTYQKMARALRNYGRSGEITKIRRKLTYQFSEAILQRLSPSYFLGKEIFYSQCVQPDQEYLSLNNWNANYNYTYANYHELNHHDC
In short: (§1)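 In yeast, human transcription factors were expressed with a GST fusion, then pulled down on glutathione beads and given DNA barcodes. Pooled with a tag-only sample, they were exposed to 200 nmole of a 16-mer random double-stranded DNA library (Tris/NaCl/DTT/glycerol buffer, room temperature, 30 min), washed, crosslinked with 0.1% formaldehyde, proximity-ligated using BsaI/T4 ligase for 1 h at 37 °C, PCR-amplified and read on an Illumina NextSeq500. Each hexamer's frequency of reads for a factor, divided by the matching frequency for the tag-only sample, gives the binding signal.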

SPDEF = target: T2, SPDEF (Homo sapiens, UniProt O95238 1-335)
T2 sequence: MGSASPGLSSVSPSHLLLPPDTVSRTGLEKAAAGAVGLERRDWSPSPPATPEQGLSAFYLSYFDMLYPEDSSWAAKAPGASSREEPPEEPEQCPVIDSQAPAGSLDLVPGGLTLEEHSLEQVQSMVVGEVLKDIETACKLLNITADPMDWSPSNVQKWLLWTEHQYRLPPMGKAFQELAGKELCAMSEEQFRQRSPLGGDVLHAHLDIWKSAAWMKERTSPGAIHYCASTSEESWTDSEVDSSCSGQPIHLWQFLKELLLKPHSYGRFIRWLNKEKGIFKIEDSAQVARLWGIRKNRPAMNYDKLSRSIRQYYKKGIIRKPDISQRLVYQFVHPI
In short: as §1

ELF5 = target: T3, ELF5 (Homo sapiens, UniProt Q9UKW6-2 1-255)
T3 sequence: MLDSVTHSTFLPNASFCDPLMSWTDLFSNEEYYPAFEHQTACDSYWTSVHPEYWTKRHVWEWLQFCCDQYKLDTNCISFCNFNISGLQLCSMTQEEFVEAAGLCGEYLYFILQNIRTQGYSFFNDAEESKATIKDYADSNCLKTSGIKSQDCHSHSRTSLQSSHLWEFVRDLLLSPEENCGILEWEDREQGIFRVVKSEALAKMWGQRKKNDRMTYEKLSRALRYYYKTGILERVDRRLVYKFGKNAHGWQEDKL
In short: as §1

FEV = target: T4, FEV (Homo sapiens, UniProt Q99581 1-238)
T4 sequence: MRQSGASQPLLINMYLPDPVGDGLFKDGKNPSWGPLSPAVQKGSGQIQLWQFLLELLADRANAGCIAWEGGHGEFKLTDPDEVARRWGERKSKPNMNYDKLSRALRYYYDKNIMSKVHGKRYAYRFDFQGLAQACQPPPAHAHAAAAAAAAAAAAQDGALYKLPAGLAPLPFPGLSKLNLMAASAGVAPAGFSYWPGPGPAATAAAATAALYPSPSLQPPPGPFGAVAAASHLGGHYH
In short: as §1

ERF = target: T5, ERF (Homo sapiens, UniProt P50548 1-548)
T5 sequence: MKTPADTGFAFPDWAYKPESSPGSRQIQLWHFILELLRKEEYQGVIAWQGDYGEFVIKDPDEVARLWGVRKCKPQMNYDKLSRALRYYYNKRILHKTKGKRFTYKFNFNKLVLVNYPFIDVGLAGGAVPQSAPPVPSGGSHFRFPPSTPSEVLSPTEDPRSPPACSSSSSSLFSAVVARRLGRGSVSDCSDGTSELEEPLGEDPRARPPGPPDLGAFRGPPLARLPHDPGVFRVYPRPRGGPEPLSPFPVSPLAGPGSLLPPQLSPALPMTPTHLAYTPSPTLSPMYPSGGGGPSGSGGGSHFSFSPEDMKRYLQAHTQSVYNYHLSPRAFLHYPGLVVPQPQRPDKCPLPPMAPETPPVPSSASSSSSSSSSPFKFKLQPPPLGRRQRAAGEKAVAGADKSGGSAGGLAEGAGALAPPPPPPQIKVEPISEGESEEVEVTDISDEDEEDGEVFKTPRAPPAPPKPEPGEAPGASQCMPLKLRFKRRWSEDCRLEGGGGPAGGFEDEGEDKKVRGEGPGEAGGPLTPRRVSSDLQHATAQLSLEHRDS
In short: as §1

ETV3L = target: T6, ETV3L (Homo sapiens, UniProt Q6ZN32 1-361)
T6 sequence: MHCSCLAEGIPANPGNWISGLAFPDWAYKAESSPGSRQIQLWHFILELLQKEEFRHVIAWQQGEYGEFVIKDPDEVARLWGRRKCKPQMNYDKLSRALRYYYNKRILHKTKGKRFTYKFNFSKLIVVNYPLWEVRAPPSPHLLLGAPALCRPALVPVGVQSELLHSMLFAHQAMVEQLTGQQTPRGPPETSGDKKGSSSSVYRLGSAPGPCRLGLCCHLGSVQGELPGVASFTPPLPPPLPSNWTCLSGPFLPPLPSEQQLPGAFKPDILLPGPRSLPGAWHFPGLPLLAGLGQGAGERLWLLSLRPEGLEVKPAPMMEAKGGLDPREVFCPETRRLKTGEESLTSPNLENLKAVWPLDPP
In short: as §1

ETV7 = target: T7, ETV7 (Homo sapiens, UniProt Q9Y603 1-341)
T7 sequence: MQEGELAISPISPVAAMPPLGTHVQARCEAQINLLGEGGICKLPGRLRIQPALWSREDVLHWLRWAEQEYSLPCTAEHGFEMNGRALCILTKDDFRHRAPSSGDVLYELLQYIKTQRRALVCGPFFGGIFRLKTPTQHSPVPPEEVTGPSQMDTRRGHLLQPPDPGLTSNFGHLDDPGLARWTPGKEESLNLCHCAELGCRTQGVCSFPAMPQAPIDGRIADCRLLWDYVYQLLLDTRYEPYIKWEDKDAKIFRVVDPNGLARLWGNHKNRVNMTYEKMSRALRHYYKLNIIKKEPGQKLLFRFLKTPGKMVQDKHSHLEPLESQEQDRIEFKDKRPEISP
In short: as §1

ETV3 = target: T8, ETV3 (Homo sapiens, UniProt P41162-2 1-143)
T8 sequence: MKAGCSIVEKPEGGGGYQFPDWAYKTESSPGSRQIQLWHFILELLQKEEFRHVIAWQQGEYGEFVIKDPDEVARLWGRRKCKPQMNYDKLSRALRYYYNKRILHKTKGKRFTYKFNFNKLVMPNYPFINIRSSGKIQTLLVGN
In short: as §1

ETV6 = ETV6 (Homo sapiens, UniProt P41212 1-452)
Chain of ETV6 (P41212 whole entry): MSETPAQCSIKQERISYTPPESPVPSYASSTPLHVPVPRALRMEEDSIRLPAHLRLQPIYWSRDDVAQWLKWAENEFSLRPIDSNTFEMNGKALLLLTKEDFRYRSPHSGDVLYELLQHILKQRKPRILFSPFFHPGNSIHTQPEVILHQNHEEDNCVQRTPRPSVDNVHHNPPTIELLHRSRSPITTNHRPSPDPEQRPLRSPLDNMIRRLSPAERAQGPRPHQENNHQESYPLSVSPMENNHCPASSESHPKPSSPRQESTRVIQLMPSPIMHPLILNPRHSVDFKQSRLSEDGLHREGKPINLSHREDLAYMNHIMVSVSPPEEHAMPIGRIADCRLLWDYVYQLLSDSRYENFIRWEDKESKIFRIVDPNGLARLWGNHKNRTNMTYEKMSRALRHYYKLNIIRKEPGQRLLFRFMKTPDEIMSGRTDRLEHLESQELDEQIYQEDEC
In short: as §1

ELK4 = target: T9, ELK4 (Homo sapiens, UniProt P28324-2 1-405)
T9 sequence: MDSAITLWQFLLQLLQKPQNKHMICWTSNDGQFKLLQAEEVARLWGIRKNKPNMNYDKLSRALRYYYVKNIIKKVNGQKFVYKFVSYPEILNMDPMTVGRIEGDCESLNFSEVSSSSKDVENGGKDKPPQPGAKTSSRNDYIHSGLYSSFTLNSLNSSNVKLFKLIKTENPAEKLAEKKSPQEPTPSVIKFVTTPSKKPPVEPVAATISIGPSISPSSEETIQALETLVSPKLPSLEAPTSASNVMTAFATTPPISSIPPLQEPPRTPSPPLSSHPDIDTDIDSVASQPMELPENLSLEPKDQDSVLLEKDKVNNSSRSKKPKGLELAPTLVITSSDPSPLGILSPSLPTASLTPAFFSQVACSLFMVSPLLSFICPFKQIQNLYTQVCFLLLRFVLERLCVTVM
In short: as §1

SPI1 = SPI1 (Homo sapiens, UniProt P17947 1-270)
In short: as §1

ELK3 = target: T10, ELK3 (Homo sapiens, UniProt P41970 1-407)
T10 sequence: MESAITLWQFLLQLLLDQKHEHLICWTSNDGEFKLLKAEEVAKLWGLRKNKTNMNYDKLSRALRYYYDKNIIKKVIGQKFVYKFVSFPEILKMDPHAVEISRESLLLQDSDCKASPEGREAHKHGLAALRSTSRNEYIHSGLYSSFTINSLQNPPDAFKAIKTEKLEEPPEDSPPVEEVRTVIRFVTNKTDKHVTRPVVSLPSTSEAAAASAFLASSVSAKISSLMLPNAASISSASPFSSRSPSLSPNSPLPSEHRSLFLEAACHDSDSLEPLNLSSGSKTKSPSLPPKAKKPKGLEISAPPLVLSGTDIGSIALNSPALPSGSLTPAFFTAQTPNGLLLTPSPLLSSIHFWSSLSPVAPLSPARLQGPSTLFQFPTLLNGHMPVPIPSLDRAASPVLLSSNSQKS
In short: as §1

ELF3 = target: T11, ELF3 (Homo sapiens, UniProt P78545 1-371)
T11 sequence: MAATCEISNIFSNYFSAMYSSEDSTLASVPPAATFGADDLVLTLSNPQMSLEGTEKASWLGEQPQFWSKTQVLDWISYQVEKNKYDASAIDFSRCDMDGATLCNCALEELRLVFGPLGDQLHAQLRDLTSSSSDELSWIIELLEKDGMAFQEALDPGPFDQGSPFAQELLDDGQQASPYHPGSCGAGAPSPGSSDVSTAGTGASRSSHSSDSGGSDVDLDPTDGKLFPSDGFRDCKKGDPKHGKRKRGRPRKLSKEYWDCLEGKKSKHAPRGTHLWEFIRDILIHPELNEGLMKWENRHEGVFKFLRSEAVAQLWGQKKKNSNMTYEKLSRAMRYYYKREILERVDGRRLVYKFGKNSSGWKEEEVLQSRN
In short: as §1

Question: For CGGGTT, which binding signal (SPIC) is on record?
Answer: 1 fold enrichment (6-mer frequency, TF over GST control)

Question: And the binding signal (SPDEF)?
Answer: 1.09 fold enrichment (6-mer frequency, TF over GST control)

Question: And the binding signal (ELF5)?
Answer: 1.02 fold enrichment (6-mer frequency, TF over GST control)

Question: How did the binding signal (FEV) turn out when GCGACA was run?
Answer: 1.02 fold enrichment (6-mer frequency, TF over GST control)

Question: What about the binding signal (SPIC) of the same sequence?
Answer: 1.03 fold enrichment (6-mer frequency, TF over GST control)

Question: What about the binding signal (ERF) of the same sequence?
Answer: 1.04 fold enrichment (6-mer frequency, TF over GST control)

Question: What about the binding signal (ETV3L) of the same sequence?
Answer: 1.04 fold enrichment (6-mer frequency, TF over GST control)

Question: And the binding signal (SPDEF)?
Answer: 1 fold enrichment (6-mer frequency, TF over GST control)

Question: What about the binding signal (ETV7) of the same sequence?
Answer: 1.05 fold enrichment (6-mer frequency, TF over GST control)

Question: And the binding signal (ETV3)?
Answer: 1.01 fold enrichment (6-mer frequency, TF over GST control)

Question: And the binding signal (ETV6)?
Answer: 1.04 fold enrichment (6-mer frequency, TF over GST control)

Question: With AGTTTG as the sequence, how does the binding signal (SPIC) read?
Answer: 1.06 fold enrichment (6-mer frequency, TF over GST control)

Question: And the binding signal (ELK4)?
Answer: 1.03 fold enrichment (6-mer frequency, TF over GST control)

Question: And the binding signal (ERF)?
Answer: 1.01 fold enrichment (6-mer frequency, TF over GST control)

Question: What does the source list for GTGGTT?
Answer: binding signal (SPI1): 1.02 fold enrichment (6-mer frequency, TF over GST control); binding signal (ELK3): 1.01 fold enrichment (6-mer frequency, TF over GST control); binding signal (SPIC): 1.01 fold enrichment (6-mer frequency, TF over GST control); binding signal (ELF3): 1.1 fold enrichment (6-mer frequency, TF over GST control)

From paper PMC7862700, “An all-to-all approach to the identification of sequence-specific readers for epigenetic DNA modifications on cytosine”
